Rows were chosen to be rich in hits. Some 12% of all compounds tested hit in one or more screens of this group.
Shiga toxin inh: inhibitors of Shiga toxin in Vero cells | 9.2% of 290,000 active | inhibition, % at 38.7 µM | Vero cells, Shiga toxin protein synthesis inhibition reporter; in the data active = inhibition mostly above about 28%, no sharp cut-off; inactive = mostly below about 43%
SARS PLP yeast: inhibitors of SARS-CoV papain-like protease in yeast; S. cerevisiae expressing SARS-CoV PLpro, growth rescue; Potency, µM (highest dose often 32.9 µM), most hits filed as activators; 0.19% of 330,000 active; AID 485353; also: nearly all actives have a fitted effect of over 55% in size
CHX counter: affects cycloheximide protein synthesis inhibition readout, counter-screen. max response, %. 12% of 300,000 active. cell reporter, cycloheximide protein synthesis inhibition counterscreen. AID 2314; in the data active = max response mostly above about 13%, no sharp cut-off; inactive = mostly below about 14%; also: read at 38.3 µM for the half of the compounds with a filed dose
NS1 inh: influenza NS1 inhibition; Potency, µM (top dose mostly 46.1 µM); AID 2326; 0.4% of 270,000 active; also: actives are rising curves; nearly all actives have a fitted effect of over 50% in size
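Recovery from NS1-induced slow growth read by OD600 in budding yeast switched to galactose assay medium (pH 6.0, -URA) at 1:100 dilution. Compound 23 nl per well; the matching strain lacking NS1 serves as control.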
Large screens that a line does not name were inactive; ! = repeats disagree. Unless noted, calls follow the shape of the full dose curve.

COc1ccc(C(=O)N/N=C(\C)Cn2nc([N+](=O)[O-])cc2C)cc1	Shiga toxin inh 58
N#C/C(=C\c1ccccc1)C(=O)NNS(=O)(=O)c1ccc(Br)cc1	none (no result: Shiga toxin inh, CHX counter, NS1 inh)
O=C(CSc1ccc2c(c1)OCCO2)Nc1ccc(Br)cc1	none
CCOc1ccc(NC(=O)c2cc(=O)[nH]c3ccccc23)cc1	none
C=CCn1cnc2c(sc3nc(C)cc(C)c32)c1=O	none
Cc1nn(C)c(C(=O)Nc2ccc3c(c2)OCO3)c1[N+](=O)[O-]	CHX counter 21
Cc1ccc2nc(-c3ccc(NC(=S)NC(=O)C(C)C)cc3)sc2c1	Shiga toxin inh 84, CHX counter 53
CC(=O)Nc1ccc(-c2cc(C(=O)O)c3ccccc3n2)cc1	none
CC(OC(=O)CCc1cc(C(C)(C)C)c(O)c(C(C)(C)C)c1)C(=O)NC1CC1 (centres undefined)	none (no result: Shiga toxin inh, CHX counter, NS1 inh)
COc1ccc(-c2ncc(CN3CCN(CCC(C)C)C(CCO)C3)cn2)cc1 (centres undefined)	Shiga toxin inh 66, CHX counter 33
CCc1ccc(NC(=O)CCc2c(C)nn(-c3ccc(N4CCCCC4)nn3)c2C)cc1	Shiga toxin inh 81, CHX counter 49
COc1ccc(-c2cc3nc(C)n(N)c(=O)c3s2)cc1	none
COc1cc2c(cc1OC)CN(C(=O)CN1CCN(S(=O)(=O)c3ccccc3Br)CC1)CC2	Shiga toxin inh 69, CHX counter 17
CCOc1ccc2nc(SCC(=O)NCc3ccccc3)[nH]c2c1	none (no result: Shiga toxin inh)
COC(=O)C1=C(C(=O)OC)[C@@H]2N(Cc3ccccc3)c3ccccc3[C@@]23C[C@@H](CO)N(C(=O)NC2CCCC2)C3=N1	none
Cc1ccc(SCc2ccc(C(=O)N3CCCCC3)cc2)cc1	Shiga toxin inh 59.1, CHX counter 28.5
COc1ccc(-c2cc(C3CCNCC3)[nH]n2)cc1	none
O=c1cc(-c2ccc3c(c2)OCCO3)oc2ccc(Cl)cc12	Shiga toxin inh 76, CHX counter 47
Cc1ccc(S(=O)(=O)N/N=C\c2ccc3c(c2)OCO3)cc1	CHX counter 16
CCOC(=O)c1cc2c(C)n(-c3ccc(C)cc3)c(C)c2ccc1=O	Shiga toxin inh 120, CHX counter 35
CSc1ccccc1OCc1cc(C(=O)NC2CCOC(C)(C)C2)no1 (centres undefined)	Shiga toxin inh 96.6, CHX counter 22.1
O=C(Cc1c(Cl)cccc1Cl)OCc1ccccn1	Shiga toxin inh 59.3, CHX counter 24.8
CCOc1ccc(NC(=O)CN2C(=O)CSC2=O)cc1	Shiga toxin inh 79, CHX counter 15
O=C(COC(=O)c1ccc2c(c1)OCCO2)Nc1ccc(F)cc1	none (no result: Shiga toxin inh, CHX counter, NS1 inh)
Cn1nccc1C(=O)Nc1sc2c(c1C(N)=O)CCCC2	Shiga toxin inh 58, CHX counter 31
Cc1ccc(CSc2nnc(-c3ccc4c(c3)OCO4)o2)cc1	none
Cc1cccc(Nc2nnc(SCC(=O)NCc3cccs3)s2)c1C	Shiga toxin inh 41.6
CC1CCCCN1c1ccc(N)cc1C(N)=O (centres undefined)	none
COC(=O)CC1C(=O)NCCN1C(=O)c1ccc(S(=O)(=O)N2CCOCC2)cc1 (centres undefined)	none (no result: NS1 inh)
COc1ccc(-c2cn3c(C)c(C(=O)Nc4cccc(NC(C)=O)c4)sc3n2)cc1	none
COCCN=C1Sc2nc3ccc(C)cc3cc2CN1Cc1cccs1	Shiga toxin inh 36, CHX counter 12
CCCNC(=S)Nc1ccc(S(N)(=O)=O)cc1	none
C/C(=N\NC(=S)Nc1c(C)cccc1C)c1cc2ccccc2o1	none
CCOC(=O)COc1ccccc1/C=C1/NC(=O)NC1=O	none
OCC#CCSc1nnc(-c2ccc(Br)cc2)o1	CHX counter 33
COc1ccc(OC)c(/C=C/C(=O)NCCc2nc3ccccc3[nH]2)c1	none
Cc1cccc(N2C(=O)/C(=C/c3ccccn3)SC2=S)c1	none
Cc1ccc(C(=O)NCCc2nnc3c(C(F)(F)F)cc(Cl)cn23)o1	none
O=C(c1cc(-c2ccc(F)cc2)on1)N1CCCCCC1	Shiga toxin inh 115, CHX counter 46
COc1cc(/C=N/NC(=O)c2nnn(-c3nonc3N)c2C(C)C)ccc1O	none
COc1ccc(C(=O)[C@H]2[C@H]3C(=O)N(c4ccc(C)cc4)C(=O)[C@H]3C3C=CC=NN32)cc1 (some centres undefined)	CHX counter 19
Clc1ccc(OCC#CCN2CCCCCC2)cc1	Shiga toxin inh 47
NC(=O)c1ccc(NCC2CCCO2)c([N+](=O)[O-])c1 (centres undefined)	none
COc1cccc2cc(C(=O)Nc3cc(Cl)ccc3N3CCOCC3)c(=O)oc12	none (no result: Shiga toxin inh)
COc1ccc(NC(=O)CC(C)(C)C)c([N+](=O)[O-])c1	none
CCOc1ccc(NC(=O)Cc2ccccc2)c([N+](=O)[O-])c1	SARS PLP yeast inconclusive
O=C(COn1nnc2ccccc21)NCC1CCCCC1	CHX counter 28.4
Cc1ccccc1OC(C)c1nc(-c2ccccc2)no1 (centres undefined)	CHX counter 38.2
Cc1cc(NC(=O)c2cncc(Br)c2)n(-c2ccccn2)n1	none
Cc1ccc(CNC(=O)CCC2CCCN(Cc3ccc4cccc(F)c4n3)C2)o1 (centres undefined)	none
CCCC(=O)Nc1nnc(S(=O)(=O)N2CCCCCC2)s1	none
Cc1ccc(CN(C)C(=O)c2ccc(S(=O)(=O)N3CCCCCC3)cc2)o1	none (no result: Shiga toxin inh, CHX counter, NS1 inh)
C/C(=N/NC(=O)c1ccc(O)cc1)c1cccc([N+](=O)[O-])c1	Shiga toxin inh 59, CHX counter 31
O=C1c2ccccc2C(=O)N1CCCc1c[nH]c2ccc(Cl)cc12	CHX counter 14.4
O/N=C/c1cc(Br)cc(Br)c1OCc1ccccc1	none
Cc1cccc(-c2nnc(-c3cccc(NC(=O)Cc4cccs4)c3)o2)c1	CHX counter 19.5
Clc1ccc(-c2ccn[nH]2)cc1	Shiga toxin inh 147, CHX counter 53 (no result: NS1 inh)
CCOC(=O)c1oc2ccccc2c1COC(=O)C(C)NC(=O)c1ccco1 (centres undefined)	none (no result: Shiga toxin inh, CHX counter, NS1 inh)
Cc1cc(C)c2c(c1)/C(=N/NC(=O)c1ccc(O)cc1)CCC2	Shiga toxin inh 36, CHX counter 22 (no result: NS1 inh)
COc1ccc(-n2cccc2/C=C2/NC(=O)N(c3cccc(Cl)c3)C2=O)cc1	CHX counter 21.7
O=C(N/N=C/c1ccc[nH]1)c1cccc(Br)c1	Shiga toxin inh active, CHX counter 30.8
CC1(C)Cc2c(cnn2-c2ccc(F)cc2)C(NC(=O)Cn2cncn2)C1 (centres undefined)	none
CC(C)Cc1cc(C(=O)Nc2ccc(F)cc2F)no1	Shiga toxin inh 90.4, CHX counter 56.2, NS1 inh inconclusive
O=C(NCc1ccco1)/C(=C/c1cccc(C(F)(F)F)c1)c1nc2ccccc2[nH]1	CHX counter 18
CCOC(=O)/C(C#N)=C/c1c(N2CCN(c3ccccc3)CC2)nc2ccccn2c1=O	CHX counter 41.5
O=C(Cc1c(F)cccc1Cl)NCCCn1ccnc1	none
Cc1ccc2nc(NC(=O)c3cc(-c4ccco4)nc4ccccc34)sc2c1	CHX counter 24
CN(C)c1ccc2c(-c3ccccc3)c3ccc(=[N+](C)C)cc-3oc2c1	none (no result: SARS PLP yeast, NS1 inh)
COc1ccc(CN2C(=O)c3cccnc3C2=O)cc1S(=O)(=O)NCc1ccccc1	none
Cc1ccc(NC(=O)COC(=O)c2ccccc2Cl)cc1S(=O)(=O)N(C)C	Shiga toxin inh 71, CHX counter 32 (no result: NS1 inh)
Clc1ccc2nc3c4ccccc4cnn3c2c1	Shiga toxin inh 117.0, CHX counter 61.8
